From PubChem BioAssay AID652025 (National Center for Advancing Translational Sciences (NCATS), 2013) come the findings set out here.

Screen size: about 360,000 compounds; about 240 (0.067%) were called active. This is one part of a sample in which actives are shown more often than they occur. A number with no mark means an inactive call. No stated cut-off is given here; in the data, active means activation above about 50%; inconclusive means mostly about 30% to 49%; inactive means weaker than that.

This test in a line: qHTS of IL-2 Activators. Further: 0% is about no effect. Particulars: IL-2 activation reporter assay, cell-based qHTS; active compounds read high; in transgenic mouse T cells; stimulated with anti-CD3/CD4/CD28 beads. From the text: The adaptive immune response against any infectious agent begins with the activation of an antigen specific T cell. This relatively rare and inert ("naive") T cell undergoes a massive proliferative expansion and differentiation process to generate sufficient number of potent pathogen-specific effector T cells. The effector T cells fight the infection by making cytokines and helping other cells to become fully armed as well. If any naive T cell has antigen receptors (TCRs) that can be activated by self peptides, then a variety of regulatory mechanisms kick in to prevent this cell from performing to its full potential. These processes collectively constitute the phenomenon of immunological tolerance and their failure leads to autoimmunity. One arm of tolerance involves generation of biochemical negative feedback downstream of the TCR (tuning). This is especially relevant to self antigens present in the body over long periods of time (chronic), which form the bulk of our proteome. The negative feedback serves to tune the TCR signaling, such that the ambient antigenic stimulation is nullified intracellularly. Unfortunately, this critical machinery serves as a target for chronic viral, bacterial and parasitic infections (as well as tumors), which can evade a robust immune response, simply by allowing T cells to tune down their signaling to pathogen or malignancy derived antigens. As such, disrupting the tuning in such cases would allow the tolerant T cell to function again and deliver a robust effector response.
If a therapeutic can restore responsiveness to the tuned down T cell, even for a short time, they could combat the pathogen without any additional immunization. To that end, we have developed a sensitive HTS T cell based assay based on IL-2. This assay will be screened against the Molecular Libraries Small Molecule Repository (MLSMR) to find small molecules that could elicit this response.
NIH Chemical Genomics Center [NCGC]
NIH Molecular Libraries Probe Centers Network [MLPCN]
Assay Submitter (PI): Ron Schwartz, NIAID
4 microL (750 cells/well) of unstimulated transgenic mouse T cells (columns 1-3,5-48) are dispensed into Aurora LoBase, black clear-bottom 1536-well assay plates; column 4 receives an identical concentration of transgenic memory T cells as a non-tolerant control. Compounds are then transferred via Kalypsys pin tool equipped with 1536-pin array (10 nL slotted pins, V&P Scientific, San Diego, CA). Following addition of compound and a 60 minute incubation, 1 microL of bead stimulation solution ((0.04 micron Fluospheres (Life technologies, CA) coated with 10ug/ml each anti-CD3 and anti-CD4 (clones 2C11 and GK1.5, BD Biosciences, CA) and mixed with 1ug/ml anti-CD28 (clone PV-1, BD biosciences, CA)). columns 2-48) is added to stimulate the IL-2 response pathway; media is instead added to column 1 as an unstimulated control, while PMA/ionomycin (Sigma Aldrich, MO) is added to column 3 as a control for IL-2 tolerance bypass. The plates are then incubated at 37 degrees C for 18 hours. EGFP and DsRed signal are then detected using an Acumen eX3 Explorer fluorescent plate cytometer. All cells are dispensed in cell media containing EHAA (Quality Biologicals, MD), RPMI (Quality Biologicals, MD), Glutamine (Life Technologies, CA), Penicillin/Streptomycin (Quality Biologicals, MD), 2-ME (Sigma Aldrich, MO) and 10% FBS (Gemini Bioproducts, CA) .
On the technique in general: In qHTS, concentration-response curves come from the screen itself.
Regarding `CCN(CC)S(=O)(=O)c1ccc(N2CCN(C)CC2)c(NC(=O)Nc2ccccc2F)c1`, the activation was -1.22%.
As to `Cc1ccc(N(Cc2cc(=O)[nH]c3ccccc23)C(=O)CCl)cc1`, the activation is -4.77%.
The figure for `CC(=O)NCCC(=O)Nc1nc(C)c(Cc2ccc3c(c2)OCO3)s1` is -2.95%; for `CCCCN=C1C([N+](=O)[O-])=CC=C2C1=NC1(CCCCC1)N2O` it is -0.493%; for `Cc1c(C(=O)OCC(=O)N2CCCC2=O)oc2ccccc12` it is -1.29%.
To `CCC(C)Sc1nc2c(cnn2-c2ccc(F)cc2)c(=O)[nH]1` (stereo not given) belongs -4.9%; to `COc1ccc(S(=O)(=O)Nc2cccc3c2O[C@H](CN(C)S(=O)(=O)c2ccc(OC)cc2)[C@@H](C)CN([C@H](C)CO)C3=O)cc1`, -0.577%; to `O=C(CS(=O)(=O)c1ccc(C(F)(F)F)cn1)NNC(=O)c1ccccc1`, 0.398%.
To `O=C1/C(=C/c2cccs2)SC(=S)N1C1CCS(=O)(=O)C1` (stereo not given) belongs 2.78%; to `COCCN(C(=O)CCC(=O)Nc1nccs1)C(C(=O)NCCC(C)C)c1ccc(F)cc1` (stereo not given), -1.07%; to `CCN(CC)c1ccc(NC(=O)C2CCC(CNc3c(N4CCCC4)c(=O)c3=O)CC2)c(C)c1` (stereo not given), -0.247%.
Consider `c1csc(CN2CCN(Cc3cccs3)C2c2cccs2)c1`, for which the activation was 0.339%.
The figure for `CN(CCO)Cc1csc2ccc(Br)cc12` is -0.737%; for `COC(C[C@@H](O)C[C@H](O)[C@H](C)OCc1ccccc1)OC` it is 2.56%; for `CCOc1ccc(NC(=O)CN(C)CC(=O)Nc2cccc(Cl)c2C)cc1OCC` it is -1.33%.
To `O=C(NNC(=S)NC1CC2CCC1C2)c1ccc(Cl)cc1` (stereo not given) belongs -0.932%.
In the case of `Nc1ccc(N=Nc2ccccc2Cl)c(N)n1`, the activation is 0.821%.
On to `CC(=O)N1CC[n+]2c(-c3ccc([N+](=O)[O-])cc3)csc21`, for which the activation was -2.73%.
For the molecule `CC(C)(C)NC(=O)C(c1ccc(Cl)cc1)N(CCO)C(=O)c1snc(C(N)=O)c1N` (stereo not given), the activation was 0.402%.
The figure for `Cc1ccc(NC(=O)CSc2nc(=O)n(CCN(C)C)c3c2CCCC3)c(C)c1` is 0.222%; for `O=S1(=O)C=C(SCCN2CCCC2)c2ccccc21` it is 5.28%.
As to `CN(C)S(=O)(=O)c1ccc(N2CCCC2)c(C(=O)NCc2ccccc2)c1`, the activation is 0.204%.
To `CN1CCC(N(C)S(=O)(=O)c2ccc(NC(=O)c3cccc(C#N)c3)cc2)CC1` belongs 0.319%.
The figure for `O=C(CSc1ccsc1[N+](=O)[O-])N1CCCCC1` is -0.638%; for `Nn1cnnc1N/N=C/c1cc([N+](=O)[O-])c(Cl)cc1Cl` it is -0.276%.
The figure for `CO[C@@H]1CN(C)C(=O)c2cc(NC(=O)Nc3cc(F)ccc3F)ccc2OC[C@H](C)N(C(=O)c2ccccn2)C[C@@H]1C` is -0.0824%; for `CCOc1ccc(C(=O)NC(C(=O)NCc2ccccn2)C(C)C)cc1` (stereo not given) it is -4.42%; for `CCOCc1nnc(NC(=O)CCS(=O)(=O)Cc2ccccc2)s1` it is 2.97%.
As to `CC(C)(C)C(=O)NNC(=O)c1ccc(Oc2cc(Cl)cc(Cl)c2)o1`, the activation was 0.282%.
With `O=c1nc(NO)ccn1C1CCCO1` (stereo not given), the activation is -4.07%.
To `[O-][n+]1c2c(nn1-c1ccc(Cl)c(Cl)c1)-c1nonc1CC2` belongs 0.19%; to `CCOc1ccc(-n2c(SC(C)C(=O)OC)nc3c(c2=O)SCC3)cc1` (stereo not given), -0.633%.
Regarding `O=C1C=CC(=O)N1c1ccc(N2CCCCC2)cc1`, the activation is -7.5%.
To `Cc1cc(C)cc(C(=O)NC(CC(N)=O)c2ccc(N3CCC(N4CCCCC4)CC3)c([N+](=O)[O-])c2)c1` (stereo not given) belongs -0.417%; to `CCN(CC)C(=O)C1=C(C)N(Cc2ccc(F)cc2)C(=O)C(CC(=O)NCc2cccc3ccccc23)C1` (stereo not given), -1.55%; to `Cc1cccc(N=Nc2c(O)[nH]c3ccc(F)cc23)c1`, 137% (active).
`CC1(C(=O)NCc2ccc(F)c(F)c2)Cc2c(-c3ccc4c(c3)OCO4)ccnc2O1` (stereo not given): the activation was 0.821%.
To `O=C(O)c1ccccc1N=N/C(=N/Nc1cc(S(=O)(=O)O)ccc1O)c1ccccc1` belongs 0.118%; to `CCOCCCN(C)C1CCN(C(=O)c2oc3ccccc3c2NC(=O)Cc2cccc([N+](=O)[O-])c2)CC1`, -1.43%.
To `C=C1CCC(N(O)c2cc(C)on2)C(=C)CCC2C1CC2(C)C` (stereo not given) belongs -0.223%; to `Cc1ccc(C)c(NS(=O)(=O)c2cc(Br)cnc2N)c1`, -0.259%; to `CCn1nc(C)c(CN2CCN(Cc3ccc(OC)c(C)c3C)C(CCO)C2)c1C` (stereo not given), -3.09%.
The figure for `Cc1ccc(-c2c[n+](=O)c3c(n2[O-])CCC3)cc1` is 1.34%; for `CC(=O)NC12CC3CC(C1)CC(C(=O)N1CCN(C(=O)c4ccco4)CC1)(C3)C2` it is 2.63%; for `COC(C[C@@H]1O[C@@H]1C(=O)[C@@H](C)OCc1ccccc1)OC` it is 0.368%.
